Each structure is given as a SMILES string. Active and inactive are the calls of the source.

The first test can be described thus: resazurin metabolic signal in HepG2 cells – cell-based, resazurin fluorescence, 24 h, PK04 Diversity Set, profiling panel (AID 1172). Also: test concentration not given here. Particulars: HepG2 viability, higher = more signal. In general terms: Alamar Blue is a resazurin reagent that responds to reducing activity.
`CC(C)=CCCC(C)=CCON=C1C[C@@H](O)[C@@H](O)[C@@H]2[C@@H]3C(=O)N(Cc4ccc5c(c4)OCO5)C(=O)[C@@H]3CC[C@H]12` had a z-score of 0.659.

Compound `COC(=O)[C@H](C)NC(=O)CC=C[C@@H](C)[C@@H]1C=C[C@H](O)[C@@H](CO)O1` showed a z-score of -0.261. Regarding `COc1ccc(COC(=O)NN=C2C[C@@H](O)[C@@H](O)[C@@H]3[C@@H]4C(=O)N(C[C@@H]5CCCO5)C(=O)[C@@H]4CC[C@@H]23)cc1`, the z-score was -0.407.

A short description of another test: budding yeast growth changes without added modifier – OD600, strain BY4716, 24 h, basal condition, primary screen (AID 1173). Particulars: S. cerevisiae BY4716 growth, OD600, 24 h; higher = more signal, called active from +8 up or from −8 down.
For `COC(=O)[C@H](C)NC(=O)CCC1CC(OC(=O)NCc2cccc3ccccc23)CC2(CCCC(COC(=O)NCc3ccccc3)O2)O1` (some centres undefined), the z-score was -0.79 (inactive). The same measure, in the same setting: with `O=C1CCCC=C1C(O)C1CCCCC1` (centres undefined) the figure was -0.143 (inactive); with `COc1ccc(COC(=O)NN=C2C[C@@H](O)[C@@H](O)[C@@H]3[C@@H]4C(=O)N(Cc5ccccc5)C(=O)[C@@H]4CC[C@@H]23)cc1`, 0.18 (inactive). As for `CO[C@H]1COC(=O)CC=C[C@H](C)[C@H](OC)COC(=O)[C@@H](C)NC(=O)CC=C[C@@H]1C`, the z-score is -1.17 (inactive).

Regarding `CC(C)CON=C1[C@H]2CCn3c(=O)n(C)c(=O)n3[C@H]2[C@H](O)[C@@H]2O[C@H]12`, the z-score is 0.0789 (inactive). The same measure, in the same setting: the result for `CCOC(=O)CCN1C(=O)[C@H]2[C@H]3[C@H](O)[C@H](O)CC(=NOCC=C(C)CCC=C(C)C)[C@@H]3CC[C@H]2C1=O` reads 0.448 (inactive); that for `CC[C@@H](c1ccccc1)n1c(=O)n2n(c1=O)[C@H]1[C@H](O)[C@@H]3O[C@@H]3C(=NOCc3ccccc3)[C@H]1CC2`, -1.04 (inactive); that for `CC(CCN1CCCc2nc(C)c(C)cc21)=NO[C@@H](C)c1cn([C@H](CO)Cc2ccccc2)nn1`, 0.472 (inactive).

Take `COC(=O)[C@H](C)NC(=O)CCC1CC(OC(=O)NCCc2ccc(F)cc2)CC2(CCCC(COC(=O)NCC3CCCCC3)O2)O1` (some centres undefined): the z-score is -0.491 (inactive).

In the case of `CCOC(=O)[C@H](Cc1ccccc1)NC(=O)CCC1CC(OC(=O)NCc2ccc3c(c2)OCO3)CC2(CCCC(COC(=O)NCCCN3CCCC3=O)O2)O1` (some centres undefined), the z-score is -0.547 (inactive). Same read-out and setting: with `CC(CCC(=O)OC[C@H]1O[C@H](C#Cc2ccccc2)C=C[C@@H]1Oc1ccc(C)cc1)=NOC[C@@H](C)[C@H](OCc1ccccc1)C(C)C` the figure was 0.513 (inactive); with `CCN1C(=O)[C@H]2[C@H]3[C@H](O)[C@H](O)CC(=NOC[C@@H](O)[C@H]4O[C@@H]5OC(C)(C)O[C@@H]5[C@H]4O)[C@@H]3CC[C@H]2C1=O`, -0.569 (inactive); with `CC(C)CON=C1C[C@@H](O)[C@@H](O)[C@@H]2[C@@H]3C(=O)N(Cc4ccc5c(c4)OCO5)C(=O)[C@@H]3CC[C@@H]12`, 0.793 (inactive). The same measure, in the same setting: with `C=CC[C@@H]1C=C[C@H](ON=C2C[C@@H](O)[C@@H](O)[C@@H]3[C@@H]4C(=O)N(CC)C(=O)[C@@H]4CC[C@@H]23)[C@@H](CO)O1` the figure was -0.099 (inactive); with `CO[C@H]1COC(=O)CCC[C@H](C)[C@H](OC)COC(=O)CC=C[C@@H]1C`, -2.21 (inactive); with `COc1ccc2c(c1)O[C@@H](c1cccc(C(F)(F)F)c1)[C@H](O)C2=O`, -14.3 (active). On the same count and under the same terms, with `CC(CCN1CCCc2nc(C)c(C)cc21)=NOC[C@@H](O)COCc1ccco1` the figure was 0.657 (inactive). `CCN1C(=O)[C@H]2[C@H]3[C@H](O)[C@H](O)CC(=NO[C@@H]4O[C@H](CO)[C@@H](O)[C@H](O)[C@H]4O)[C@H]3CC[C@H]2C1=O`: the z-score was -0.305 (inactive). As to `CCOC(=O)[C@H](CC(C)C)NC(=O)CCC1CC(OC(=O)NCc2ccc3c(c2)OCO3)CC2(CCCC(COC(=O)NCCOc3ccccc3)O2)O1` (some centres undefined), the z-score is 0.592 (inactive).

Turning to `O=C1C2=CC[C@H]3C(=O)N(c4ccc(F)cc4F)C(=O)[C@H]3[C@H]2[C@H](O)[C@@H]2O[C@H]12`, the z-score is -0.448 (inactive). For `CC(=O)OC[C@H]1O[C@H](C#CCCc2ccccc2)C=C[C@@H]1OC(C)=O`, the z-score was -1.17 (inactive). On to `CC(C)=NOC(C)CN1CCCc2nc(C)c(C)cc21` (centres undefined), for which the z-score is -0.211 (inactive). Still for that read-out and setting: with `COC(=O)[C@H](C)NC(=O)CCC1CC(OC(=O)NCc2cccc3ccccc23)CC2(CCCC(COC(=O)NCCOc3ccccc3)O2)O1` (some centres undefined) the figure was -0.689 (inactive); with `C[C@@H]1CC[C@@H](C(=O)O)N[C@H]1c1cccc(N2CCOCC2)c1`, -1.62 (inactive); with `COC(=O)[C@@H]1CC[C@H](C)[C@@H](c2ccc(Br)cc2)N1C[C@H](O)CN=[N+]=[N-]`, -6.28 (inactive).

For `CCOC(=O)[C@H](Cc1ccccc1)NC(=O)CCC1CC(OC(=O)NCCc2ccc(F)cc2)CC2(CCCC(COC(=O)NCc3cccc(C(F)(F)F)c3)O2)O1` (some centres undefined), the z-score was -0.0427 (inactive).

With `COc1cccc([C@H]2Oc3ccc(OC)cc3C(=NOCC[C@@H]3C=C[C@H](OC(C)=O)[C@@H](COC(C)=O)O3)[C@@H]2O)c1`, the z-score is 0.813 (inactive).

Turning to `CC(=O)OC[C@H]1O[C@H](CC=NO[C@@H](C)c2cc(-c3c(C)cc(C)cc3C)no2)C=C[C@@H]1OC(C)=O`, the z-score was 0.493 (inactive). Turning to `CCOC(=O)NN=C1C[C@@H](O)[C@@H](O)[C@@H]2[C@@H]3C(=O)N(c4ccc(F)cc4F)C(=O)[C@@H]3CC[C@H]12`, the z-score was -0.468 (inactive).

Take `O=C1[C@H]2[C@H]3[C@H](O)[C@H](O)CC(=NO[C@@H]4O[C@H](CO)[C@@H](O)[C@H](O)[C@H]4O)[C@H]3CC[C@H]2C(=O)N1C[C@@H]1CCCO1`: the z-score is 0.628 (inactive). Turning to `CCOC(=O)[C@H](Cc1ccccc1)NC(=O)CCC1CC(OC(=O)NCCc2ccc(F)cc2)CC2(CCCC(COC(=O)NCCC(C)C)O2)O1` (some centres undefined), the z-score is -0.0624 (inactive). Take `CO[C@H]1COC(=O)[C@H](C)COC(=O)[C@@H](OCc2ccccc2)C=C[C@@H]1C`: the z-score was -2.14 (inactive). `O=C1[C@H]2[C@H]3[C@H](O)[C@H](O)CC(=NOC[C@@H](O)COCc4ccco4)[C@@H]3CC[C@H]2C(=O)N1Cc1ccccc1`: the z-score was -1.64 (inactive). The same measure, in the same setting: with `CC(C)=CCCC(C)=CCON=C1C[C@@H](O)[C@@H](O)[C@@H]2[C@@H]3C(=O)N(Cc4ccc5c(c4)OCO5)C(=O)[C@@H]3CC[C@H]12` the figure was 0.522 (inactive). Still for that read-out and setting: the result for `COC(=O)[C@H](C)NC(=O)CC=C[C@@H](C)[C@@H]1C=C[C@H](O)[C@@H](CO)O1` reads 0.104 (inactive); that for `COc1ccc(COC(=O)NN=C2C[C@@H](O)[C@@H](O)[C@@H]3[C@@H]4C(=O)N(C[C@@H]5CCCO5)C(=O)[C@@H]4CC[C@@H]23)cc1`, 0.443 (inactive).

The record behind these values is PubChem BioAssay.
